Measurements from PubChem BioAssay (NCATS).
Records with an inconclusive call do not appear. Unmarked numbers belong to inactive results. Calls come from the whole dose curve; as a rule, active = well fitted curve in the direction sought with a large enough effect; inconclusive = small, poorly fitted or top-dose-only effect, or another doubt; inactive = no such curve, though single readings can be large or run the other way.

Assay: qHTS Assay for Identifying Gametocytocidal Compounds (AID 743244);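 note: actives lower the fluorescent signal which means gametocytes are killed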
Conditions: P. falciparum 3D7 stage III-V gametocytes, alamarBlue, 72 h; max response: active compounds read low
How it was run: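 Fluorescence at Ex 525/Em 598 nm, recorded 24 h after alamarBlue addition, reports residual metabolic activity of 3D7 gametocytes (stages III–V) following 72 h compound exposure at 37 °C, 5% CO2.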
% is set by controls: 0 for no effect and ±100 for the full control effect.

Compound | max response [%]
O=[N+]([O-])c1cccc(S(=O)(=O)NCCNS(=O)(=O)c2cccc([N+](=O)[O-])c2)c1 | 1.36
CC(=O)Nc1ncc([N+](=O)[O-])s1 | -10.1
Cc1ccc(S(=O)(=O)NC(=O)NC2CCCC2)cc1 | 3.98
CC(=O)NCCCCCC(=O)O | -5.55
O=C1[C@H](CC[C@H](O)c2ccc(F)cc2)[C@@H](c2ccc(O)cc2)N1c1ccc(F)cc1 | 4.75
CC(C)n1c(/C=C/[C@@H](O)C[C@@H](O)CC(=O)O)c(-c2ccc(F)cc2)c2ccccc21 | -9.47
CCC1NC(=O)c2cc(S(N)(=O)=O)c(Cl)cc2N1 (stereo not given) | 5.58
Cc1nc(-c2ccc(Cl)cc2)oc1COC(C)(C)C(=O)O | -2.69
CC(=O)OCC1=C(C(=O)O)N2C(=O)[C@@H](NC(=O)CSc3ccncc3)[C@H]2SC1 | -9.74
CCC(Cc1c(I)cc(I)c(N)c1I)C(=O)O (stereo not given) | 3.24
CCOc1ccccc1OCCN[C@H](C)Cc1ccc(OC)c(S(N)(=O)=O)c1 | 5.89
Cc1c(-c2ccccc2)oc2c(C(=O)OCCN3CCCCC3)cccc2c1=O | 3.61
CC(C)[N+](C)(C)CC(O)COc1cccc2ccccc12 (stereo not given) | -10.5
CCOC(=O)[C@H](CCc1ccccc1)N[C@@H](C)C(=O)N1[C@H](C(=O)O)C[C@@H]2CCC[C@@H]21 | -0.0266
CCN(CC)CCOc1ccccc1C(=O)CCc1ccccc1 | -3.28
